The source of these data is PubChem BioAssay AID504690 (Sanford-Burnham Center for Chemical Genomics, 2011).

The campaign covered roughly 350,000 compounds. About 2,700 (0.77%) were called active.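 How the source made its calls: active means inhibition reaching at least a set limit at 20 µM in the primary screen (cut at about 59% in these data); inactive means the rest.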 What follows is part of a selection rich in actives, with near analogues and random picks from the rest.

The subject of the test is glucose-6-phosphate dehydrogenase-6-phosphogluconolactonase (Plasmodium falciparum 3D7). Kind of test: inhibition of malaria parasite G6PD (PfGluPho) – biochemical, fluorescence intensity, uHTS, primary screen (AID 504690).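 Further: 0% = DMSO wells with substrate and 100% = DMSO wells lacking glucose-6-phosphate.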 The following applies: PfGluPho enzyme, NADPH resazurin-diaphorase fluorescence; at 20 µM; hits give high values.
Turning to `Fc1cccc(CSc2nnc3ccc(-c4ccncc4)nn23)c1`, the inhibition was 1.54% (inactive). As for `CCOc1ccc(-n2c(N)c(C(=O)NCC3CCCO3)sc2=S)cc1` (configuration not stated), the inhibition was 67.6% (active). Next, `O=S(=O)(NC1CC1)c1ccc(F)c(F)c1`: 1.75% (inactive). `O=C1CSC(=S)N1c1ccc(O)cc1`: the inhibition was -5.81% (inactive). `Cc1ccc(S(=O)(=O)N2CCCCC2)cc1NC(=O)[C@@H]1CCCN1C(=O)c1cccs1`: the inhibition was -10% (inactive).

As to `FC(F)(F)c1ccc2c3n(nc2c1)CCN=C3c1ccc(Cl)cc1`, the inhibition was 21.6% (inactive).

As for `O=C(/C=C/c1ccco1)Nc1ccc(Oc2ccccc2)cc1`, the inhibition was 62.8% (active). For the compound `CCOc1ccc(NS(=O)(=O)c2ccc(C(=O)NCC3CCCO3)cc2)cc1` (configuration not stated), the inhibition was 9.67% (inactive). In the case of `CC1CCCCC1NC(=O)CSc1nnc(N)s1` (configuration not stated), the inhibition was -8.21% (inactive).

Turning to `O=C(NCc1ccccc1)C1CCCN(S(=O)(=O)c2cccs2)C1` (configuration not stated), the inhibition is 3.61% (inactive). As for `COc1ccc(C(=O)OC(C)C(=O)NC2CCCC2)cc1S(=O)(=O)N1CCOCC1` (configuration not stated), the figure is -8.93% (inactive); as for `O=C(Nc1ccc(OC(F)(F)F)cc1)c1ccc2c(c1)no[n+]2[O-]`, 69.8% (active); as for `CC(=O)Nc1nc2c(s1)C(=O)NCC(C)(C)C2`, -8.85% (inactive). On to `CN1CCN(CCCCOc2ccccc2-c2ccccc2)CC1`, for which the inhibition is 5.8% (inactive).

For `COc1cc2c(C(=O)N(C)c3cc(Cl)ccc3OC)cn(C)c(=O)c2cc1OC`, the inhibition was -11.9% (inactive). As for `Cc1ccc2nnn(Cc3cccc(C(C)(C)C)c3O)c2c1`, the figure is 4.75% (inactive); as for `O=C(NC(=O)c1cc(OCC(F)(F)F)ccc1OCC(F)(F)F)Nc1ccccc1`, 15.2% (inactive). As for `O=C(CCn1nnc2ccccc21)OCC(=O)c1ccc([N+](=O)[O-])cc1`, the figure is 59.2% (active); as for `NS(=O)(=O)c1ccc(CNC(=O)c2cc(S(=O)(=O)N3CCOCC3)ccc2N2CCCC2)cc1`, 2.61% (inactive). On to `CCOc1ccc(S(=O)(=O)N2CCN(C(=S)NCC3CCCO3)CC2)cc1` (configuration not stated), for which the inhibition was 8.65% (inactive). In the case of `CCOC(=O)C1C(=O)OC2(CCCC2)C1C(=O)OCC` (configuration not stated), the inhibition is -2.05% (inactive). Next, `Fc1ccc(/C=N/n2c(COc3ccccc3)n[nH]c2=S)cc1`: 27.2% (inactive); `O=C(CSc1ccc(C(F)(F)F)cc1[N+](=O)[O-])NCCOc1ccccc1`: 4.59% (inactive); `CC(=O)Nc1ccc(-c2cn3cccnc3n2)cc1`: 2.85% (inactive). In the case of `Cc1ccc(Nc2nc(CSc3nnnn3-c3ccccc3)cc(=O)[nH]2)cc1`, the inhibition is 2.74% (inactive). Consider `COc1ccc(Cc2nnnn2CC(=O)O)cc1`, for which the inhibition was -4.83% (inactive).

For the compound `CCOc1ccccc1/C=N/NC(=O)CNC(=O)COc1ccccc1`, the inhibition is 120% (active). Next, `Cc1ccc2c(c1)NCC(C(=O)NC1CCC(C)CC1)O2` (configuration not stated): 18.8% (inactive).

As for `O=C(Nc1ccc(F)cc1)c1cc2c(s1)CCCC2`, the inhibition is 75.7% (active).

Turning to `COC(=O)CCCC1=CC2=CC(=O)C(C)(OC(=O)c3cccs3)C(=O)C2=CN1c1cccc(C#N)c1` (configuration not stated), the inhibition is 31.5% (inactive). Turning to `CN(C)CCCNC(=S)N1CCN(c2nc(-c3ccccc3)cs2)CC1`, the inhibition is 7.81% (inactive). As for `COc1ccc(C(=O)Nc2sc(C)c(C)c2CN2CCOCC2)cc1`, the inhibition was 3.12% (inactive). With `COc1cc(C2CC(=O)N3CN(Cc4ccccc4)CSC3=C2C#N)ccc1OCc1ccccc1` (configuration not stated), the inhibition is 61.5% (active). For `COCCNC(=O)Nc1ccc2nc(-c3ccco3)c(-c3ccco3)nc2c1`, the inhibition is 66.8% (active). `CC1(OC(=O)C2CCCC2)C(=O)C=C2C=C(c3ccc(C#N)cc3)OC=C2C1=O` (configuration not stated): the inhibition is 23% (inactive). Turning to `O=C(NCC1CCCO1)c1cc2c(s1)CCCC2` (configuration not stated), the inhibition is 14% (inactive).

Regarding `Cn1c(-c2ccco2)nc2cc3ccccc3cc21`, the inhibition was 60.5% (active). For `CCOC(=O)C(=Cc1ccccc1OC)C(=O)OCC`, the inhibition is -10.6% (inactive). Next, `NC(=O)c1c(NC(=O)CSc2nnc(-c3ccco3)n2N)sc2c1CCCC2`: 7.61% (inactive); `COc1ccccc1-n1c(SCC(=O)Nc2ccc(Cl)cc2)nc(O)c(Cc2ccccc2)c1=O`: -30.4% (inactive); `Cc1cc(C)c2[nH]c(=O)c(CN(Cc3ccccc3)C(=S)NCCCN(C)C)cc2c1`: -9.85% (inactive). Take `Cc1csc(=O)n1CC(=O)Nc1ccc(S(C)(=O)=O)cc1`: the inhibition was 1.5% (inactive). `Cc1cccc(C(=O)OC(C)C(=O)NC2CCCc3ccccc32)c1O` (configuration not stated): the inhibition is -19.6% (inactive). On to `COc1ccc(OC)c(NC(=O)c2cccc(S(=O)(=O)N3CCN(C(C)=O)CC3)c2)c1`, for which the inhibition is -11.9% (inactive). As for `CC(=O)Nc1ccc(C=Cc2ccc([N+](=O)[O-])cc2)cc1`, the inhibition was 14.2% (inactive). For `CCSc1nnc(NC(=O)c2ccc(C)cc2)s1`, the inhibition was 92.9% (active).

As to `Cc1ccnc(SC2CC(=O)N(c3ccccc3)C2=O)n1` (configuration not stated), the inhibition was -11.7% (inactive).

On to `Cc1ccc(-c2cn3cc(C)ccc3n2)cc1`, for which the inhibition was 104% (active). As for `CCc1cccc(C)c1NC(=O)COC(=O)CNC(=O)c1cccs1`, the figure is 4.68% (inactive); as for `CN1CCc2nc(SC(C(=O)O)c3ccccc3)c(C#N)c(-c3cccs3)c2C1` (configuration not stated), 33.9% (inactive); as for `CCc1cccc(NC(=S)N(CCN(C)C)C2CCN(C(C)C)CC2)c1`, -1.59% (inactive). Regarding `COCCN1C=C2C(=O)C(C)(OC(=O)C3CCCC3)C(=O)C=C2C=C1c1ccsc1` (configuration not stated), the inhibition was 72.5% (active). Regarding `COc1ccc(CN2CCCC(C(=O)N3CCCCC3)C2)cc1` (configuration not stated), the inhibition is 0.72% (inactive). As for `CCOC(=O)Cn1c2c(c(-c3ccccc3OC)cc1=O)CCCC2`, the figure is 10.3% (inactive).

With `CC(C)C[C@H](NC(=O)N1CCn2c1nc1ccccc12)C(=O)NC1CC1`, the inhibition was -6.34% (inactive).

Turning to `CN1CCN(c2ccc(NC(=O)c3cc(Cl)c4c(c3)OCCO4)cc2)CC1`, the inhibition was -0.01% (inactive).

For `CC(=O)N(C)c1ccc(NC(=O)Nc2cccc3ccccc23)cc1`, the inhibition is -6.82% (inactive). Turning to `O=C(Nc1ccc(S(=O)(=O)Nc2nccs2)cc1)c1cccc(S(=O)(=O)N2CCOCC2)c1`, the inhibition was -1.66% (inactive). Take `O=C(Nc1ncccc1O)c1ccc(C(=O)c2ccccc2)cc1`: the inhibition is -5.63% (inactive). Turning to `C/C(CC(=O)NC(C)c1ccccc1)=N\NC(N)=S` (configuration not stated), the inhibition was 6.14% (inactive). Next, `O=C(Nc1nc(-c2ccncc2)cs1)C1COc2ccccc2O1` (configuration not stated): 82.1% (active).

On to `CN1CCN(c2nc(Nc3ccc(O)cc3)nc3ccccc23)CC1`, for which the inhibition was 3.52% (inactive). As to `COc1ccc(C(=O)N2CCN(c3ncccn3)CC2)cc1S(=O)(=O)N1CCOCC1`, the inhibition was 4.39% (inactive). As to `Cc1ccccc1Nc1c([N+](=O)[O-])ccc2nonc12`, the inhibition was -0.06% (inactive). With `C/C=C/c1ccc(OCC(=O)OCC(=O)Nc2c(C)nn(-c3ccccc3)c2C)c(OC)c1`, the inhibition was -4.73% (inactive). With `Cc1ccc(N(C(=O)CC2NC(=O)NC2=O)C2(C(=O)NC3CCCC3)CCCCC2)cc1` (configuration not stated), the inhibition was 2.93% (inactive). In the case of `C[C@H]1CN([C@@H](C)CO)C(=O)c2cc(Br)cnc2O[C@H]1CN(C)S(=O)(=O)c1cccs1`, the inhibition is 9.15% (inactive). Take `CCOC(=O)c1cnn2c(SC)ncnc12`: the inhibition was 5.86% (inactive).

On to `C#CCOCCOCCOCCNc1nc(N2CCN(C(=O)CCCCCCCCCCNC(=O)[C@H]([C@@H](C)CC)n3cc(CCCCN=C(N)N)nn3)CC2)nc(N2CCN(C(=O)CCCCCCCCCCNC(=O)[C@H](CO)n3cc(CCCSC)nn3)CC2)n1`, for which the inhibition was 44.4% (inactive). As for `Cc1cccc(C)c1NC(=O)c1ccc(CN2CCc3ccccc3C2)cc1`, the figure is 4.01% (inactive); as for `O=[N+]([O-])c1c(NCCO)cc(Sc2nc3ccccc3s2)c2nonc12`, 89.2% (active); as for `COC(=O)c1ccc(OCC(=O)NC(C)(C)C)cc1`, 3.26% (inactive). In the case of `CN1c2ccc(C=O)c3c(C=O)ccc(c23)N(C)C1(C)C`, the inhibition was 69.6% (active). For the compound `O=c1[nH]c2ccccc2n2c(-c3ccccc3)nnc12`, the inhibition was 102% (active). Next, `O=C(COC(=O)Cn1cnc2ccccc2c1=O)NCc1ccccc1Cl`: 11% (inactive); `COc1ccc(-c2nnc(-c3ccc4ccccc4c3)o2)cc1`: 15.1% (inactive).

As for `O=[N+]([O-])c1ccc(C=Nc2ccc(Cl)cc2Cl)s1`, the inhibition was 76.4% (active). Regarding `CC12CCCCC1=CC(=O)CC2` (configuration not stated), the inhibition was 10.3% (inactive). Next, `CC1(c2ccc3ccccc3c2)NC(=O)NC1=O` (configuration not stated): 18.9% (inactive); `COc1ccc(OCc2nnc3n2N=C(c2ccccc2)C(CC(=O)O)S3)cc1` (configuration not stated): 88.1% (active). `NC(=O)CSc1nnc(NC(=O)c2ccc(Br)o2)s1`: the inhibition was 21.1% (inactive). As for `COc1cc(C(F)(F)F)c(C(=O)N(C)c2ccc(Cl)cc2)cn1`, the figure is 5.85% (inactive); as for `COc1cccc(C(=O)Nc2nnc(S(=O)(=O)N3CCOCC3)s2)c1`, 97.7% (active); as for `O=C(Nc1nnc(-c2ccccc2)o1)c1cccc(S(=O)(=O)N2CCOCC2)c1`, 0.98% (inactive).

As to `CN(C)c1ccc(-c2nnc(-c3cccnc3)o2)cc1`, the inhibition is 3.13% (inactive). Next, `COc1ccc(Cl)cc1C(=O)Nc1ccc(N(C)C(C)=O)cc1`: 7.67% (inactive); `CCc1ccc2[nH]c(=O)c(Cc3ccccc3)c(O)c2c1`: -9.56% (inactive).
